Sampled rows, rich in hits. Any-hit rate of the full collection: about 2.3%.
CHO-K1 Ca ag: counter-screen for M1 agonists: effect in parental CHO-K1 cells; AID 602248, 2012; actives 0.48% (n = 360,000); Fluo-8 calcium fluorescence; scaled to maximal ATP response, vehicle zero; activation, % at 3 µM; in the data active means activation above about 15%;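 further: untransfected CHO-K1 host cells lacking M1 receptor as counterscreen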
CHO-K1 Ca PAM: nonselective calcium activators in parental CHO-K1 cells, primary screen, counter-screen for M1 PAM project, cell-based, Fluo-8 calcium fluorescence, full deck, 1536-well | ATP EC20; 0% at ATP EC20, 100% at ATP max | activation, % at 3 µM | actives 0.02% (n = 360,000);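 active means activation above the run cutoff, the mean activation of all test compounds plus 3 SD, cut at about 40% in these data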;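 further: peak over basal fluorescence ratio in a 140 s read after ATP addition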
M1 ag: human M1 muscarinic receptor agonists, primary screen, Fluo-8 calcium fluorescence, CHO-K1 cells, HTS. Muscarinic acetylcholine receptor M1 (Homo sapiens), P11229. CHO-K1 hM1, agonist mode; 0% DMSO, 100% acetylcholine EC100. activation, % at 3 µM. actives 0.33% (n = 360,000);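 active means activation above the run's mean compound activation plus 3 SD, cut at about 16% in these data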;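 further: peak over basal fluorescence ratio within a 140 s kinetic read after compound addition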
Target sequence (P11229 whole entry, looked up): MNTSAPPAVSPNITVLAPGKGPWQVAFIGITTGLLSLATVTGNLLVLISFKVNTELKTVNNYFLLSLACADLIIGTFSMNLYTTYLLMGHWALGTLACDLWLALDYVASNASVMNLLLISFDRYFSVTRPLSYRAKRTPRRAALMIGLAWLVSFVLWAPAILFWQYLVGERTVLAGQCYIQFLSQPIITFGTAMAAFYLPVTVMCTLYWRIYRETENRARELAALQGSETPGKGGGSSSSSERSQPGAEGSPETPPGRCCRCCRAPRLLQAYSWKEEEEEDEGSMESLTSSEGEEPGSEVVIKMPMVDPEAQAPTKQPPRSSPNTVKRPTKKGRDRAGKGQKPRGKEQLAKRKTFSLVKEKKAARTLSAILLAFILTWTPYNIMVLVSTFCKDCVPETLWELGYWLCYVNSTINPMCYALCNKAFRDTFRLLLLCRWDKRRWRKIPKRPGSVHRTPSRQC
CHO-K1 Ca antag: M1 antagonist counterscreen hit in parental CHO-K1 cells. ATP-induced calcium, Fluo-8 fluorescence. inhibition, % at 3 µM. actives 0.6% (n = 360,000). AID 602250;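 active means inhibition above a per-plate cutoff, the plate's mean sample inhibition plus 3 SD, cut at about 24% in these data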
M1 antag: human M1 muscarinic receptor antagonists, primary screen, CHO-K1 cells, Fluo-8 calcium fluorescence, 1536-well; Muscarinic acetylcholine receptor M1 (Homo sapiens), P11229; actives 1.3% (n = 360,000); inhibition, % at 3 µM; CHO-K1 hM1, ACh EC80 antagonist;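 active means percent inhibition above its own plate's cutoff, namely the mean of that plate's compound wells plus 3 SD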;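 further: peak over basal fluorescence ratio during 140 s after agonist addition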
CHRM1 PAM: human M1 muscarinic receptor positive allosteric modulators, primary screen, CHO-K1 cells, Fluo-8 calcium fluorescence, 1536-well | Muscarinic acetylcholine receptor M1 (Homo sapiens), P11229 | CHO-K1 hM1, ACh EC20; 0% = ACh EC20, 100% = maximal ACh | activation, % at 3 µM | actives 0.088% (n = 360,000); in the data active means activation above about 19%, passing the limit was not always enough
A number is an active result; n = inactive; x = no result given.

SMILES	CHO-K1 Ca ag	CHO-K1 Ca PAM	M1 ag	CHO-K1 Ca antag	M1 antag	CHRM1 PAM
O=C(NNC(=O)c1ccncc1)Nc1ccc(N=Nc2ccccc2)cc1	n	n	18	n	n	n
COc1ccc2c(c1)OC[C@H]1[C@H]2N2C(=O)c3cc(OC)ccc3NC(=O)[C@@]2(C)[C@H]1c1ccccc1	n	n	n	n	27	n
N#C/C(=C(/O)COC(=O)c1ccc(C#N)cc1)c1nc2ccccc2s1	n	n	n	n	n	n
CC1CCN(C(=O)c2[nH]cnc2C(=O)N2CCN(c3ccccc3)CC2)CC1	n	n	n	n	n	n
CCn1c(CC(C)C)n[nH]c1=S	n	n	n	n	n	n
Cc1cccc(CSc2cccc3cccnc23)c1	n	n	n	n	n	n
COc1cc(OC)cc(C(=O)N[C@H](C(=O)Nc2cccc(S(=O)(=O)N3CCCC3)c2)C(C)C)c1	n	n	n	n	n	n
CCn1c(SCC(=O)Nc2ccccc2)nc2c(c1=O)SCC2	n	n	n	n	n	n
CC(C(=O)OCC(=O)Nc1cccc(S(=O)(=O)N(C)C)c1)N1C(=O)c2ccccc2C1=O (centres undefined)	n	n	n	n	n	n
Cc1cnc(C(=O)NCC(c2ccccc2)c2ccccc2)cn1	n	n	n	n	n	n
CN(c1ccccc1)c1ccc(/C=C/[N+](=O)[O-])cc1	20	n	23	28	64	n
C=CCOn1c(=O)c(-c2cccs2)[n+]([O-])c2ccccc21	n	n	n	28.3	n	n
O=C1c2ccccc2S(=O)(=O)c2cc(C(=O)N(c3ccccn3)c3ccccn3)ccc21	71	n	51	n	n	n
CN(C)c1ccc(-c2ccnc3c2CC(C)(C(=O)NCc2cccc(Cl)c2)O3)cc1 (centres undefined)	n	n	n	n	n	n
O=C(O)Cn1nncc1-c1ccc(C(F)(F)F)cc1	n	n	n	n	n	n
Cc1ccc(C(=O)NC(=S)NNC(=O)c2ccccc2O)cc1	n	n	n	n	n	n
CCc1ccc(OC(C)C(=O)Nc2ccc(S(=O)(=O)Nc3nccs3)cc2)cc1 (centres undefined)	n	n	16.8	n	n	n
CCNc1nc(CN2CCCCC2)nc2scc(-c3ccccc3)c12	n	n	n	n	64.6	n
O=C(/C=C/c1ccc(S(=O)(=O)N2CCOCC2)cc1)OCC(=O)c1ccc([N+](=O)[O-])cc1	n	n	n	n	n	n
CCN(C[C@H]1N[C@@](CC)(C(=O)OC)[C@H]2C(=O)N(Cc3ccccc3)C(=O)[C@@H]12)C(=O)COc1ccccc1	n	n	n	n	n	n
COC(=O)C1CCN(C(=O)C(C)Oc2ccc(Cl)cc2Cl)CC1 (centres undefined)	n	n	n	n	n	n
CN1/C(=C\C=C2/SC(=S)N(CC(=O)O)C2=O)C(C)(C)c2ccccc21	30	n	131	n	37	n
CCCn1c(=O)c(C(=O)NNC(=O)c2ccccc2Cl)c(O)c2ccccc21	21	n	30	n	n	n
NCCCCCc1nnc(SCc2cccc(Cl)c2)o1	n	n	n	n	29.9	n
CCCCCCCC[n+]1cccc2c3ccccc3ccc21	n	n	n	n	98	n
Cc1ccc(CNC(=S)Nc2ccc(C)c([N+](=O)[O-])c2)cc1	n	n	n	29	n	n
CC1(c2nnnn2-c2ccc3c(c2)OCCO3)CCC(=O)N1CCCn1ccnc1 (centres undefined)	n	n	x	n	x	x
CC1CCN(C(=O)c2ccc(CSc3nc4ccncc4n3Cc3ccc(F)cc3)cc2)CC1	n	n	n	n	38	n
O=C(Cn1cccc1C(=O)c1ccccc1)NCc1ccccc1	n	n	n	n	n	n

Source: PubChem (The Scripps Research Institute Molecular Screening Center)
